Beta cell apopt – inhibitors of cytokine-induced beta cell apoptosis, primary screen, luminescence; INS-1E cytokine-induced death, ATP luminescence, 48 h; percent of positive-control rescue, neutral wells zero; protection from apoptosis, % (no concentration beside the values); hit rate 0.8% among 300,000; AID 435005, 2010;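 active = Every replicate reaches about 75%, or at least half do and their mean reaches it too, limit read from the data; inconclusive = At least half of replicates reach the limit but their mean does not; inactive = Under half of replicates reach the limit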;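 note: higher means more ATP so stronger rescue from cytokine killing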
Mdm2-MdmX inh – inhibitors of human Mdm2-MdmX association, primary screen, cell-based, luminescence, split luciferase, SaOS-2, uHTS | Protein Mdm4 (Homo sapiens) + E3 ubiquitin-protein ligase Mdm2 (Homo sapiens), … | inhibition, % at 8 µM | SaOS-2 split-luciferase Mdm2/MdmX complementation | hit rate 3% among 330,000;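 active = inhibition of at least 50% at 8 µM in the primary screen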
Target sequence (O15151 whole entry, looked up): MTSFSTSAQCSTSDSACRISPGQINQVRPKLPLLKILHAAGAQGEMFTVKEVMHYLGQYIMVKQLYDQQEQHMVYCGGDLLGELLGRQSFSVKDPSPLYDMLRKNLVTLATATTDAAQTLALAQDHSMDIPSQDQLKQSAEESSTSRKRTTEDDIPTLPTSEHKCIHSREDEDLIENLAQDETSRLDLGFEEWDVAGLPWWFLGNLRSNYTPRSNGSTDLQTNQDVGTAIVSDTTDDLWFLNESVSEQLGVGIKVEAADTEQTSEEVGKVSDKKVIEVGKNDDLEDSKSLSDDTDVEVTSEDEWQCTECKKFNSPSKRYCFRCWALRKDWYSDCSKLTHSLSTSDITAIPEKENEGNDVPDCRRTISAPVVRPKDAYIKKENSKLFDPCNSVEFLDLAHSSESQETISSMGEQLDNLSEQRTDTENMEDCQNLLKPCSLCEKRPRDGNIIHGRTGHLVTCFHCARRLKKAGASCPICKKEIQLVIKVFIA
Target sequence (Q00987 whole entry, looked up): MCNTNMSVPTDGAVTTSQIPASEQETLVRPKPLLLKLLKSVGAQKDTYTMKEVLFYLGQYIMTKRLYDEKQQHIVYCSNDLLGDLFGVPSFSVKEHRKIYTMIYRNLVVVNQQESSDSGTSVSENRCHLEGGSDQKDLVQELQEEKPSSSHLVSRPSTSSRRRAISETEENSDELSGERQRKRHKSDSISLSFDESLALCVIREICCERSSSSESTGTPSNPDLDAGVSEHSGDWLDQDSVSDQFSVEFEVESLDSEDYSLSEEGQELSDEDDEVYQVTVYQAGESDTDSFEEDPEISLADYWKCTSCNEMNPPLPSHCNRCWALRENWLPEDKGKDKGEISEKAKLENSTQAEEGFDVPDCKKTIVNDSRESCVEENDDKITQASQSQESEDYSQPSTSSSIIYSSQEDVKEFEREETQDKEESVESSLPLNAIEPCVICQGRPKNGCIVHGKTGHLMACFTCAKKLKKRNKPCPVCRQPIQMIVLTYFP
CSC inhib – cancer stem cell viability inhibitors, primary screen, luminescence. hit rate 1.1% among 300,000. inhibition, % at 7.5 µM. cancer stem cell-like cells viability; in the data active = inhibition above about 75%; inconclusive = no clear call, values can overlap the other calls; tested in HMLE shEcad cells
Calb FLC – C. albicans growth inhibition with fluconazole, primary screen, CaCi-2 strain, Alamar Blue fluorescence | C. albicans CaCi-2 (fluconazole-resistant clinical isolate) + fluconazole, 48 h | growth inhibition, % (concentration not given with the values) | hit rate 0.57% among 300,000;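 active = growth inhibition above about 58% in most replicates, limit read from the data, passing the limit was not always enough; inconclusive = exactly half the replicates above a set limit; inactive = most replicates below a set limit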;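 note: all wells also contain fluconazole at 8 µg/ml as a sub-toxic cotreatment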
MPTP block – mitochondrial permeability transition pore inhibitors, primary screen, biochemical, isolated mouse mitochondria, absorbance; Ca2+ swelling absorbance, 30 min; hit rate 1.4% among 360,000; inhibition, % at 10 µM;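 active = inhibition of 50% or more, scaled per plate between neutral and stimulator controls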
Mdm2-MdmX conf – Mdm2-MdmX complex disruptors, retested hits, confirmation, luminescence, single concentration; Mdm2-MdmX binding, luminescent assay; shares compounds with Mdm2-MdmX inh; hit rate 55% among 10,000; inhibition, % at 8 µM; in the data active = inhibition above about 40%
Full FLuc ctr – full-length luciferase signal inhibition, confirmation, counter-screen for Mdm2/MdmX interaction inhibitor project, cell-based, single concentration, SaOS-2. SaOS-2 full-length luciferase counterscreen, luminescence. shares compounds with Mdm2-MdmX inh. AID 504607, 2011. inhibition, % at 8 µM. hit rate 77% among 6,200;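 active = mean inhibition at 8 µM reaching about 37%, which flags the compound as non-specific, limit read from the data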;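 note: p53-null SaOS-2 cells with luciferase driven by a doxycycline-inducible promoter; compound on cells about two nights before reading with doxycycline added after day one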
Each line names hits and unclear results; the compound was inactive in the other large screens (follow-up assays come after a bar, where shown). An excerpt weighted towards active compounds, which were near 4.8% of everything screened.

Cc1ccc(C2(CCNCc3ccc(N(C)C)cc3)CCOC(C(C)C)C2)cc1 (configuration not stated)	Mdm2-MdmX inh 93 | Mdm2-MdmX conf inactive
O=C(NCCCN1CCCC1)c1ccc2c(Cl)c3c(nc2c1)CCCC3	Mdm2-MdmX inh 72 | Mdm2-MdmX conf 51 | Full FLuc ctr 45
Cc1cc([N+](=O)[O-])ccc1-c1ccc(/C=N/NC(=O)c2ccc(Br)o2)o1	Mdm2-MdmX inh 95.2, CSC inhib 88.2 | Mdm2-MdmX conf inactive
CCOC(=O)c1sc(-c2ccccc2)cc1N	none
CCOc1cc(/C=C(\C#N)c2nc3ccccc3[nH]2)ccc1OC(C)C(=O)O (configuration not stated)	none
COc1ccc(OC)c(NC(=O)CC2SC(=Nc3ccc(F)cc3)N(CCC3=CCCCC3)C2=O)c1 (configuration not stated)	none
Cc1ccc(S(=O)(=O)N2CCN(c3ncccn3)CC2)cc1C	none (no result: Mdm2-MdmX inh)
CCN(CC(=O)NCc1ccc(F)cc1)C(=O)/C=C/c1ccc(OC)c(S(=O)(=O)NC(C)C)c1	Mdm2-MdmX inh 56 | Mdm2-MdmX conf 55 | Full FLuc ctr 61
CCn1c(=O)cc(SCC(=O)Nc2ccc(C)cn2)c2ccccc21	Mdm2-MdmX inh 100 | Mdm2-MdmX conf 70 | Full FLuc ctr 143
O=c1c2cc(Cl)ccc2nc(-c2ccc(Cl)c(Cl)c2)n1O	Mdm2-MdmX inh 72.1, CSC inhib 120.1, Calb FLC 100.6 | Mdm2-MdmX conf 83.2 | Full FLuc ctr inactive
CC1(C(=O)NC2CCCC2)CCC(=O)N1C1CCN(Cc2ccccc2)CC1 (configuration not stated)	none (no result: Beta cell apopt, Mdm2-MdmX inh, CSC inhib, Calb FLC)
COc1ccc(-c2csc3nc(-c4ccccc4OC)oc(=O)c23)cc1	Mdm2-MdmX inh 59.4 (no result: Calb FLC) | Mdm2-MdmX conf inactive
COc1ccc(CNC(=O)Cn2nc(C(F)(F)F)c(Br)c2C)cc1	none
CCOC(=O)c1ccc(-c2ccc(/C=N/NC(=O)CN(c3ccccc3Br)S(C)(=O)=O)o2)cc1	Mdm2-MdmX inh 51 | Mdm2-MdmX conf inactive
O=C1NC2(CCCCC2)NN1c1ccccc1	none
COc1ccccc1-c1cc(C(F)(F)F)nc(S(=O)(=O)CCCC(=O)N2CCOCC2)n1	Mdm2-MdmX inh 96.8, CSC inhib 82.2 | Mdm2-MdmX conf 97.7 | Full FLuc ctr inactive
O=C(N/N=C/c1ccc([N+](=O)[O-])o1)c1cc(-c2cccc(Br)c2)nc2ccccc12	Mdm2-MdmX inh 50 | Mdm2-MdmX conf inactive
COc1ccc(CC(=O)Nc2cccc(-c3nnc(-c4ccc(C)cc4)o3)c2)cc1OC	Mdm2-MdmX inh 71.9, Calb FLC inconclusive | Mdm2-MdmX conf 75.3 | Full FLuc ctr 67.3
O=S(=O)(c1cccs1)N1CCN(c2ccnc3cc(Cl)ccc23)CC1	Mdm2-MdmX inh 57.4 (no result: Beta cell apopt, CSC inhib) | Mdm2-MdmX conf inactive
COc1ccc(N(C)C2=NS(=O)(=O)c3ccccc32)cc1	Mdm2-MdmX inh 52 | Mdm2-MdmX conf 69 | Full FLuc ctr 55
NC(=O)Cn1cc(/C=N\NS(=O)(=O)c2ccc(Cl)cc2)c2ccccc21	none
CCCCC[C@@H](O)c1cc2ccccc2c(=O)o1	none (no result: Calb FLC)
COc1cc(Cn2c(-c3nonc3N)nc3ccccc32)ccc1C	Mdm2-MdmX inh 54.8 | Mdm2-MdmX conf 62.0 | Full FLuc ctr 46.4
CCc1ccc2c(c1)NC(=O)C2(C)Cc1ccccc1 (configuration not stated)	none (no result: Beta cell apopt, Mdm2-MdmX inh, CSC inhib, Calb FLC)
O=C(C[C@H]1C[C@H]2c3cc(NS(=O)(=O)c4ccc(F)cc4)ccc3O[C@H]2[C@H](CO)O1)NCc1ccncc1	none (no result: Beta cell apopt, Mdm2-MdmX inh, CSC inhib, Calb FLC)
Oc1ccc(C23CC4CC(CC(C4)C2)C3)cc1O	none (no result: Mdm2-MdmX inh)
CCCNC(=O)c1ccc2c(=O)c(O)c(-c3ccc(F)cc3)[nH]c2c1	Mdm2-MdmX inh 69, Calb FLC 89 | Mdm2-MdmX conf inactive
CC1(C(=O)NS(=O)(=O)c2cccc(C#N)c2)CCN1C(=O)CCc1ccccc1 (configuration not stated)	none (no result: Beta cell apopt, Mdm2-MdmX inh, CSC inhib, Calb FLC)
CCOC(=O)c1c(CN(C)C)n(C)c2c(O)c(N=NC(N)=O)c3ccc(Br)cc3c12	Mdm2-MdmX inh 77.1 | Mdm2-MdmX conf 46.6 | Full FLuc ctr inactive
CCn1c(=O)cc(SCC(=O)NCc2ccc(C)cc2)c2ccccc21	none
CC(C)c1cccc(C(C)C)c1OC(=O)[C@H]1OC(c2ccc(Br)cc2)=C[C@@H]1c1ccc(Br)cc1	Mdm2-MdmX inh 61, CSC inhib 111 (no result: Calb FLC) | Mdm2-MdmX conf inactive
O=C(NCc1ccc(F)c(F)c1)C1Cc2c(-c3ccc4c(c3)OCO4)ccnc2O1 (configuration not stated)	none (no result: Beta cell apopt, Mdm2-MdmX inh, CSC inhib, Calb FLC)
O=c1cc(CO)oc(C(Nc2ccccn2)c2ccc(F)cc2)c1O (configuration not stated)	none
O=C(N/N=C/c1ccccn1)c1cc(-c2ccc(Cl)cc2)nc2ccccc12	Mdm2-MdmX inh 76.0, Calb FLC 60.8 | Mdm2-MdmX conf inactive
C1=CC2=NC34CCCCC3CC3=C(CCCC3)N4C2=CC1=NC1CCCCC1 (configuration not stated)	Mdm2-MdmX inh 100 | Mdm2-MdmX conf 78 | Full FLuc ctr 38
CCC1(c2ccccc2)NC(=O)N(CC(=O)NCCN2C(=O)S/C(=C\c3cccnc3)C2=O)C1=O (configuration not stated)	none
O=C(O)Cc1ccc(NC(=O)COc2ccc3ccccc3c2)cc1	none (no result: Beta cell apopt, CSC inhib)
CC(C)(C)C(C(=O)NCc1ccccc1)N1CCN(C(=O)C2CCCO2)CC1 (configuration not stated)	none (no result: Beta cell apopt, Mdm2-MdmX inh, CSC inhib, Calb FLC)
CCOC(=O)N1CCN(S(=O)(=O)c2ccc(C(=O)NNc3nc4c(C)cc(C)cc4s3)cc2)CC1	Beta cell apopt 97, Mdm2-MdmX inh 80, CSC inhib 126 | Mdm2-MdmX conf 70 | Full FLuc ctr 48
O=C(CN1CCCC1c1cccs1)N1CCN(S(=O)(=O)c2cccc(F)c2)CC1 (configuration not stated)	none (no result: Beta cell apopt, CSC inhib, Calb FLC)
O=C(CCl)Nc1cc2[nH]c(=O)[nH]c2cc1Br	Mdm2-MdmX inh 94 | Mdm2-MdmX conf 74 | Full FLuc ctr 60
COc1ccc(-c2cc(C(F)(F)F)c(C#N)c(SCC(=O)Nc3ccccc3C#N)n2)cc1	Mdm2-MdmX inh 53.2 (no result: MPTP block) | Mdm2-MdmX conf inactive
Nc1nnc(-c2cn(-c3ccccc3)nc2-c2ccc(Cl)cc2)o1	Mdm2-MdmX inh 57.7 | Mdm2-MdmX conf inactive
COc1ccc(Nc2nnc(SCC(=O)NC(=O)Nc3ccc4c(c3)OCCO4)s2)cc1	Mdm2-MdmX inh 62.4 | Mdm2-MdmX conf inactive
CNC(=S)NCc1ccc2[nH]c3c(c2c1)CCCC3	none
C#CCn1c(=NC(=O)c2ccc(S(=O)(=O)N3CCc4ccccc4C3)cc2)sc2cc(S(N)(=O)=O)ccc21	Beta cell apopt 104, Mdm2-MdmX inh 86 (no result: CSC inhib) | Mdm2-MdmX conf 55 | Full FLuc ctr inactive
